Bioassay records: PubChem, National Center for Advancing Translational Sciences (NCATS)
SW480 rerep: A quantitative high throughput screen for small molecules that induce DNA re-replication in SW480 colon adenocarcinoma cells. SW480 DNA re-replication, Hoechst DNA content imaging, 48 h. Potency, µM (series often up to 46.1 µM), for the others: at the highest dose re-replication activation, usual class: activators. 340,000 tested, 1.8% active; further: potency means the concentration at half of the fitted maximal effect; % of control where 0% means no effect; nearly all actives have a fitted effect of over 55% in size
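First, 250 cells per well were seeded. Next, compound or vehicle (23 nL) was pinned in, plates sat 48 hr at 37 C. Finally Hoechst was added for 40 min before fluorescence scanning.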
Gal4-VP16 FLuc: VP16 counterscreen qHTS for inhibitors of ROR gamma transcriptional activity; Drosophila S2 Gal4-VP16 UAS-luciferase, luminescence, 20 h; Potency, µM (titrated, usually from 53.6 µM), for inactives: top-dose activity, negative = inhibition, usual class: inhibitors; 310,000 tested, 3.5% active; AID 2546, 2010;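 further: Gal4-VP16 expression switched on by copper sulfate through the metallothionein promoter; potency means the concentration at half of the fitted maximal effect; on the % scale 0 is the no-effect control and ±100 the full control effect; nearly all actives have a fitted effect of over 50% in size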
MCF10A rerep: A quantitative high throughput screen for small molecules that induce DNA re-replication in MCF 10a normal breast cells. MCF 10A DNA re-replication, Hoechst nuclear intensity, 48 h. Potency, µM (series often up to 46.1 µM), for inactives: at the highest dose activity, positive = re-replication, most hits filed as activators. 350,000 tested, 2.9% active. AID 624296, 2012; further: potency means the concentration at half of the fitted maximal effect; % of control where 0% means no effect; nearly all actives have a fitted effect of over 50% in size
RORg inh: qHTS for inhibitors of ROR gamma transcriptional activity | Nuclear receptor ROR-gamma (Mus musculus), P51450 | Drosophila S2 Gal4-RORgamma UAS-luciferase reporter, 20 h | 310,000 tested, 5.4% active | Potency, µM (titrated, usually from 53.6 µM), inactives show at the highest dose activity change, negative = inhibition, most hits filed as inhibitors; further: potency means the concentration at half of the fitted maximal effect; on the % scale 0 is the no-effect control and ±100 the full control effect; nearly all actives have a fitted effect of over 60% in size
Target sequence (P51450 whole entry, looked up, the tested form may be a part): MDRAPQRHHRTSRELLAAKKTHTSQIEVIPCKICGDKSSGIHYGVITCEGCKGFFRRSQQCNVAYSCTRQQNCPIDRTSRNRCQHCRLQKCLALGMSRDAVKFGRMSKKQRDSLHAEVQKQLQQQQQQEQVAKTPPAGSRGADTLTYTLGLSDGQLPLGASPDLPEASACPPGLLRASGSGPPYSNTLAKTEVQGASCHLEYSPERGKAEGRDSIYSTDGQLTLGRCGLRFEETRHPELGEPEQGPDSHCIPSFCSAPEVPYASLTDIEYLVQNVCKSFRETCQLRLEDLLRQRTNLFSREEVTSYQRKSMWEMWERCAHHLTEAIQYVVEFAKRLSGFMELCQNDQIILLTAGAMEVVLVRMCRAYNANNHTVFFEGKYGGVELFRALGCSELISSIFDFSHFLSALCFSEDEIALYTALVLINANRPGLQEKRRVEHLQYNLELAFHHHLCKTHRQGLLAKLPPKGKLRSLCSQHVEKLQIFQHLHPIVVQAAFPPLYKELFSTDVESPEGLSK
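Stably transfected Drosophila Schneider cells are the test system, with ROR gamma fused to Gal4 and luciferase under UAS control; luminescence is read after 20 hr of 700 uM copper sulfate induction at ambient temperature.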
IL-1B inflam inh: qHTS for Inhibitors of Inflammasome Signaling: IL-1-beta AlphaLISA Primary Screen. THP-1 LPS/ATP IL-1B secretion, AlphaLISA, 16 h; hits give low values. AID 743279, 2014. 360,000 tested, 4.7% active. activity change, % at 57.5 µM; in the data active means activity change below about -50%; inconclusive means mostly about -30% to -49%; further: on the % scale 0 is the no-effect control and ±100 the full control effect
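Secreted IL-1B measured by AlphaLISA bead assay after 16 h compound exposure of THP-1 cells; compounds (final up to 57.5 uM) added 1 h before LPS (250 ng/mL) and ATP (1.25 mM) stimulation; lower signal means less secretion.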
* hit, by the source's call; i = inactive; u = inconclusive; x = no result given; [ ] = remark or other dose. A selection: hits, their analogues and other compounds. The true share with any hit is near 11%. Unless noted, the call rests on the fitted dose curve; in most records, active means well fitted curve in the direction sought with a large enough effect; inconclusive means small, poorly fitted or top-dose-only effect, or another doubt; inactive means no such curve, though single readings can be large; an effect the other way counts as inactive or inconclusive.

SMILES	SW480 rerep	Gal4-VP16 FLuc	MCF10A rerep	RORg inh	IL-1B inflam inh
O=C(NC(=S)N1CCCCC1c1cccnc1)c1ccc(F)cc1 (configuration not stated)	-17%	2.5µM*	-1%	0.89µM*	-3
Cc1cccc2c1NC(=O)/C2=C\C(=O)c1cccs1	u	u	u	7.1µM*	-122*
Cc1cc(/C=N/NC(N)=S)c(O)c(/C=N/NC(N)=S)c1	10%	0.45µM*	-25%	0.2µM*	16
C=C1C(=O)O[C@@H]2[C@@H]1CC/C(C)=C\CC[C@@]1(C)O[C@H]21	7%	3.5µM*	12µM*	3.2µM*	x
COc1cc(-c2n[nH]c(=S)n2-c2ccc(Br)cc2)cc(OC)c1OC	-4%	u	4%	8.9µM*	12
COCc1cc(C)nc(SCC(=O)Nc2cccc(C)c2C)c1C#N	-10%	4%[0.365 µM]	-8%	-13%	17
Cc1cccc(N2CN(Cc3cccnc3)CNC2=S)c1C	u	-7%	-4%	-21%	7
O=[N+]([O-])c1cc(CN2CCN(c3ccccc3)CC2)c(O)c2ncccc12	u	-87%	-6%	0.11µM*	89
O=C(Nn1c(=O)[nH]c2ccsc2c1=O)c1ccccc1	-4%	2%	0%	-1%	17
CCN(CC(=O)Nc1ccccc1OC)C(=O)CSCC(=O)Nc1ccc(OC)cc1	-4%	x	-5%	x	20
CCN(CC)C(=O)C1=C(C)N(Cc2ccc(OC)cc2)C(=O)C(CC(=O)NCC2CCCCC2)C1 (configuration not stated)	x	x	x	x	-12
C[C@@H]1CN([C@@H](C)CO)C(=O)CCCn2nncc2CO[C@@H]1CN(C)C(=O)Nc1ccc(N2CCN(C)CC2)cc1	x	x	x	x	5
CCOc1ccc(CCNC(=O)COC(=O)COc2ccc(Br)cc2)cc1OCC	-1%	-3%	2%	15%	10
Cc1ccc(-c2csc3nc(-c4ccncc4)[nH]c(=O)c23)cc1	5.2µM*	-12%	18µM*	12%	-7
COc1ccc2sc(N(CCCN(C)C)C(=O)c3ccc(S(=O)(=O)N(C)Cc4ccccc4)cc3)nc2c1	14%	x	6%	x	-93*
COc1ccccc1NC(=O)N1CCN(c2ccnc3cc(Cl)ccc23)CC1	-6%	-21%	-7%	-10%	-75*
CCn1cc(/C=C(\NC(=O)c2ccccc2)C(=O)NCCCn2ccnc2)c2ccccc21	x	x	x	x	-23
Cc1cc(C)nc(N(C#N)CCOc2ccc(Cl)cc2)n1	-5%[9.22 µM]	0%	u	u	-20
COc1cccc(NC(=O)CSc2nc3c(sc4ccccc43)c(=O)n2CCN(C)C)c1	-11%	-10%[10 µM]	-2%	-16%	-108*
Nc1cc2c(cc1C(=O)c1ccccc1F)OCCO2	-8%	0%	8%	7%	-17
CCN(CC)S(=O)(=O)c1cnccc1N1CCN(c2cccc(Cl)c2)CC1	-39%	1%	u	u	-69*
Cc1ccc(NC(=S)N(CCCN2CCOCC2)Cc2cccs2)c(C)c1	2%	u	1%	u	45
O=C(NC1CCCc2ccccc21)c1c(F)cccc1Cl (configuration not stated)	4%	2%	3%	18%	2
COc1ccc(/C=C2\SC(=S)N(CCC(=O)N3CCOCC3)C2=O)cc1	-2%	-11%	10%	-22%	-66*
Cc1cc(C)n(-c2nnc3c4ccccc4n(C)c3n2)n1	-2%	u	-2%	3.2µM*	-5
SMILES	SW480 rerep	Gal4-VP16 FLuc	MCF10A rerep	RORg inh	IL-1B inflam inh
O=C(O)CC1S/C(=N\N=C/c2ccccc2)N(c2ccc(O)cc2)C1=O (configuration not stated)	4%	-3%	-6%	3%	13
Cc1cc(F)ccc1S(=O)(=O)Nc1ccccc1C(=O)NC1CCN(Cc2ccccc2)CC1	0%	x	10%	x	-15
COc1ccc(Br)cc1C(=O)NC(=S)Nc1ccc(CN2CCOCC2)cc1	u	u	u	u	-68*
COc1ccc(CN(C)C(C)C(=O)Nc2ccc(S(=O)(=O)N3CCCCC3)cc2)cc1F (configuration not stated)	3%	x	8%	x	-8
COC(=O)C(=Cc1ccncc1)c1cccc2ccccc12	x	x	x	x	0
O=C(CNC(=O)c1n[nH]c2ccccc12)Nc1ccc(F)c(F)c1F	-7%	x	2%	x	21
CCOC(=O)COc1ccc(S(=O)(=O)N2CCN(C(=O)OCC)CC2)cc1	2%	-1%	-6%	-4%	27
O=C(O)c1nn(-c2ccccc2)nc1-c1nn(-c2ccccc2)nc1C(=O)O	-4%	u	1%	-12%	3
CCC1=NN(C(=O)c2ccccc2[N+](=O)[O-])C(O)(c2ccccc2)C1 (configuration not stated)	x	x	x	x	27
CCN(CC)CCn1c2c(c(SCC(=O)Nc3nc4ccccc4s3)nc1=O)CCC2	0%	x	u	x	-99*
O=C1[C@@H]2[C@@H]3C[C@@H]([C@H]4ON=C(c5ccc(Cl)cc5Cl)[C@@H]34)[C@@H]2C(=O)N1C1CCCCC1	3%	-1%	u	u	-55*
O=C(N/N=C/c1ccc(-c2ccccc2[N+](=O)[O-])o1)c1cncc(Br)c1	2%	5µM*	10%	6.3µM*	u
CC(C)OC(=O)c1cn(-c2ccccc2)nc1-c1ccco1	u	x	u	-9%[0.365 µM]	-90*
Cc1ccc(NC(=O)CCSc2nnc(C)s2)cc1	-17%	1%	2%	-3%	4
CCN1CCCc2cc(CN(CCN3CCOCC3)C(=S)Nc3cccc(Cl)c3)ccc21	13%	-2%[10 µM]	u	7.1µM*	u
O=C(CSc1nccc2ccccc12)N1CCN(Cc2ccc3c(c2)OCO3)CC1	-12%	x	16%	x	-81*
c1coc(CNc2c3c(nc4ncnn24)CCCC3)c1	-15%	-1%	3%	42%	5
Cc1nc([N+](=O)[O-])c(Br)n1CC(=O)c1ccccc1	u	u	u	4µM*	u
COc1ccc(NC(=S)c2ccc3ccccc3n2)cc1	5%	13µM*	-22%	4µM*	0
O=C1CSC(c2cn(-c3ccccc3)nc2-c2ccccc2)N1Cc1ccco1 (configuration not stated)	-1%	u	21µM*	-67%	-24
Cc1ccc(NS(=O)(=O)c2ccc(NC(=O)C3CCCO3)cc2)cc1 (configuration not stated)	-4%	18µM*	-2%	u	2
CCOC(=O)C1(C)NC(c2cccs2)C2C(=O)N(c3ccc(OC)cc3)C(=O)C21 (configuration not stated)	u	-15%	18µM*	6%	15
CCOC(=O)C1(Cc2ccccc2)C(=O)N(CCCN(C)C)c2ccccc21 (configuration not stated)	-65%	x	0%	x	-5
O=[N+]([O-])c1ccc(N2CCN(C(=S)Nc3ccc(F)cc3F)CC2)cc1	-35%	u	-23%	13µM*	-8
C[C@@]12C(=O)Nc3cc(F)ccc3C(=O)N1[C@H]1c3ccccc3OC[C@@H]1[C@@H]2c1ccccc1	2%	x	29%	x	-75*
CCCN(CC(=O)Nc1ccc(F)c(F)c1F)C(=O)C1CC(=O)N(Cc2ccccc2)C1 (configuration not stated)	-3%	x	-1%	x	1
CC1CN(S(=O)(=O)c2cccc(-c3cn4ccccc4n3)c2)CC(C)O1 (configuration not stated)	13%	0.35µM*	-5%	u	u
